These results are taken from PubChem BioAssay (NCI).

The panel holds about 83,000 compounds, 20% with a hit somewhere; the sample as a whole holds those more often.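 How to read the values: 0–100, growth inhibition (40 = 60% inhibited); 0, no net growth; -100 to 0, cell death (-40 = 40% of starting cells died; -100 = all dead).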 A number with no mark means an inactive call. Calls of active or inactive are those of the source. The calls were made as follows: active = growth percent below 10; inactive = the rest.

Some test systems named below: DU-145 prostate; K-562 leukemia; MALME-3M melanoma; MDA-MB-231 breast; RXF 393 renal; SF-268 CNS; SF-295 CNS; SF-539 CNS; UACC-257 melanoma; M14 melanoma.
Common to all, as to assay: NCI-60 one-dose screen, 48 h (100 = growth as untreated, 0 = no growth, -100 = all killed)
Holding throughout (settings): 10 µM unless noted

For the compound `C=C(CNCCO)[C@@H]1CC[C@]2(CO)CC[C@]3(C)[C@H](CC[C@@H]4[C@@]5(C)CCC(NCCc6ccc(O)cc6)C(C)(C)[C@@H]5CC[C@]43C)[C@@H]12` (stereo not given in full), the growth is -84.1% (active) with DU-145 prostate; -57.3% (active) in the assay with K-562 leukemia; -86.8% (active) in the assay with MALME-3M melanoma; -80% (active) with MDA-MB-231 breast; -85.7% (active) in the assay with RXF 393 renal; -74.8% (active) in the assay with SF-268 CNS. Besides, the growth in the assay with SF-295 CNS is -85.4% (active); in the assay on SF-539 CNS it was -93.6% (active); in the assay with UACC-257 melanoma, -86.3% (active); in the assay on M14 melanoma, -91.6% (active).
With `O=C1C=C(Nc2ccccc2)c2ncccc2C1=O`, the growth in the assay on DU-145 prostate was -95.4% (active); in the assay with K-562 leukemia it was -48% (active); with MALME-3M melanoma, -91.3% (active); in the assay on MDA-MB-231 breast, -18% (active); in the assay on RXF 393 renal, -96.4% (active); in the assay with SF-268 CNS, -61.9% (active). The growth in the assay with SF-295 CNS is -97.5% (active); in the assay on SF-539 CNS, -87.3% (active); in the assay with UACC-257 melanoma, -97.7% (active); with M14 melanoma, -86.3% (active).
`O=C1OCC2=C1C(c1cccc([N+](=O)[O-])c1)c1cc3c(cc1N2CCO)CCC3` (stereo not given): the growth in the assay with DU-145 prostate was 3.17% (active); with K-562 leukemia it was 7.29% (active); in the assay with MALME-3M melanoma, 38.9%; in the assay with MDA-MB-231 breast, 30%; in the assay on RXF 393 renal it was 27.8%; with SF-268 CNS, 33.1%. The growth in the assay on SF-295 CNS is -11.7% (active); in the assay with SF-539 CNS, -16.4% (active); in the assay with UACC-257 melanoma, 69.9%; with M14 melanoma, 3.09% (active).
`COc1cc(OC)cc(-c2ccc(-c3ccc(C(=N)N)cn3)s2)c1`: the growth in the assay on DU-145 prostate was 66.3%; in the assay on K-562 leukemia, 0.742% (active); with MALME-3M melanoma it was 99.5%; in the assay with MDA-MB-231 breast, 81.1%; with RXF 393 renal it was 98.6%; in the assay on SF-268 CNS, 93.9%. For the same compound, the growth was 88.7% with SF-295 CNS, 83.3% in the assay on SF-539 CNS, 97.8% in the assay with UACC-257 melanoma and 95.7% in the assay with M14 melanoma.
`O=C(Nc1ccc2ncsc2c1)c1csc(Nc2ccc3[nH]ncc3c2)n1`: the growth in the assay with DU-145 prostate was 35.5%; in the assay with K-562 leukemia, 28.1%; with MALME-3M melanoma it was 57.1%; with MDA-MB-231 breast it was 62.9%; in the assay on RXF 393 renal, 13.9%; in the assay on SF-268 CNS it was 55.8%. For the same compound, the growth in the assay on SF-295 CNS is 25.5%; with SF-539 CNS it was 22.9%; in the assay on UACC-257 melanoma, 63.8%; in the assay with M14 melanoma it was 25.2%.
In the case of `C=C1CC[C@@H]2[C@](C)(COC(C)=O)[C@H](OC(C)=O)CC[C@@]2(C)[C@@H]1CC(Nc1ccc(S(=O)(=O)Nc2nccs2)cc1)C1=CCOC1=O` (stereo not given in full), the growth with DU-145 prostate is 22.3%; in the assay with K-562 leukemia, 3.4% (active); in the assay on MALME-3M melanoma it was 0.4% (active); in the assay on MDA-MB-231 breast, 5.69% (active); with RXF 393 renal, -50.6% (active); in the assay with SF-268 CNS, 21.3%. The growth in the assay with SF-295 CNS was 73%; in the assay on SF-539 CNS, -67.1% (active); in the assay with UACC-257 melanoma it was 22.4%; in the assay on M14 melanoma, 8.12% (active).
As for `Cc1c(CC(=O)OCCO)cc(-c2ccc(Cl)cc2)n1-c1ccccc1`, the growth in the assay with DU-145 prostate is 102%; in the assay on K-562 leukemia it was 70.5%; with MALME-3M melanoma, 103%; in the assay on MDA-MB-231 breast, 95.4%; in the assay with RXF 393 renal, 107%; in the assay with SF-268 CNS it was 94.5%. For the same compound, the growth is 96.6% in the assay with SF-295 CNS, 101% in the assay with SF-539 CNS, 98.9% in the assay on UACC-257 melanoma and 109% with M14 melanoma.
On to `N=c1ccccn1CCO`, for which the growth was 125% in the assay on DU-145 prostate; 108% in the assay with K-562 leukemia; 111% with MALME-3M melanoma; 95% with MDA-MB-231 breast; 114% with RXF 393 renal; 110% with SF-268 CNS. Further, the growth was 124% in the assay on SF-295 CNS, 107% in the assay with SF-539 CNS, 105% in the assay on UACC-257 melanoma and 102% in the assay with M14 melanoma.
For the compound `Cc1nn(-c2nc(-c3cc4ccccc4oc3=O)cs2)c(C)c1N=Nc1ccccc1`, the growth in the assay with DU-145 prostate was 90.4%; in the assay on K-562 leukemia it was 93%; in the assay on MALME-3M melanoma, 96.5%; in the assay on MDA-MB-231 breast it was 87.8%; in the assay on RXF 393 renal, 112%; in the assay on SF-268 CNS, 105%. Moreover, the growth in the assay with SF-295 CNS was 104%; in the assay on SF-539 CNS, 102%; in the assay with UACC-257 melanoma it was 103%; in the assay on M14 melanoma, 110%.
For the compound `COc1ccc(C/C(C)=C(/c2ccc(OCCN3CCCCCC3)cc2)c2ccc(OC(=O)c3ccccc3)cc2)cc1`, the growth with DU-145 prostate was 114%; in the assay with K-562 leukemia it was 89.7%; with MALME-3M melanoma, 104%; in the assay on MDA-MB-231 breast, 104%; in the assay on RXF 393 renal, 124%; in the assay on SF-268 CNS, 106%. Also, the growth with SF-295 CNS was 96.1%; in the assay with SF-539 CNS, 96.8%; in the assay with UACC-257 melanoma it was 100%; with M14 melanoma it was 95.3%.
For the compound `COc1cc2nc3cc([N+](=O)[O-])ccc3c(NCCNCC(C)(C)O)c2cc1OC`, the growth with DU-145 prostate was -8.55% (active); in the assay on K-562 leukemia, 1.28% (active); in the assay on MALME-3M melanoma it was -74.4% (active); in the assay on MDA-MB-231 breast, -28.5% (active); with RXF 393 renal, -47.3% (active); in the assay with SF-268 CNS it was -10.8% (active). Also, the growth in the assay with SF-295 CNS is 16.4%; in the assay on SF-539 CNS, -20.8% (active); in the assay with UACC-257 melanoma, -61.8% (active); with M14 melanoma it was -75.7% (active).
Consider `O=C(CCl)n1nnnc1Cc1ccccc1`, for which the growth in the assay with DU-145 prostate is 110%; in the assay on K-562 leukemia, 83.4%; in the assay with MALME-3M melanoma it was 106%; in the assay on MDA-MB-231 breast, 92.9%; with RXF 393 renal it was 112%; in the assay with SF-268 CNS, 106%. Besides, the growth was 90.7% in the assay with SF-295 CNS, 92.2% in the assay with SF-539 CNS, 88.7% in the assay on UACC-257 melanoma and 98.6% in the assay with M14 melanoma.
